KCNQ2 pot: enhances the rat KCNQ2 potassium channel. CHO-K1 KCNQ2, FluxOR thallium flux fluorescence; stronger effect = higher value. 0.54% of 310,000 active. O88943. B-score at 10 µM;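 active = fluorescence ratio B-score at least 3 SD of library B-scores, with initial fluorescence B-score within 3 of them, cut at about 5.3 in these data; same plate scores as AID 2156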;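 note: B-score of peak minus minimum over baseline fluorescence ratio after K+ and Tl+ stimulus; positive B-score means potentiation of KCNQ2 with more thallium influx and brighter signal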
Target sequence (O88943 whole entry, looked up): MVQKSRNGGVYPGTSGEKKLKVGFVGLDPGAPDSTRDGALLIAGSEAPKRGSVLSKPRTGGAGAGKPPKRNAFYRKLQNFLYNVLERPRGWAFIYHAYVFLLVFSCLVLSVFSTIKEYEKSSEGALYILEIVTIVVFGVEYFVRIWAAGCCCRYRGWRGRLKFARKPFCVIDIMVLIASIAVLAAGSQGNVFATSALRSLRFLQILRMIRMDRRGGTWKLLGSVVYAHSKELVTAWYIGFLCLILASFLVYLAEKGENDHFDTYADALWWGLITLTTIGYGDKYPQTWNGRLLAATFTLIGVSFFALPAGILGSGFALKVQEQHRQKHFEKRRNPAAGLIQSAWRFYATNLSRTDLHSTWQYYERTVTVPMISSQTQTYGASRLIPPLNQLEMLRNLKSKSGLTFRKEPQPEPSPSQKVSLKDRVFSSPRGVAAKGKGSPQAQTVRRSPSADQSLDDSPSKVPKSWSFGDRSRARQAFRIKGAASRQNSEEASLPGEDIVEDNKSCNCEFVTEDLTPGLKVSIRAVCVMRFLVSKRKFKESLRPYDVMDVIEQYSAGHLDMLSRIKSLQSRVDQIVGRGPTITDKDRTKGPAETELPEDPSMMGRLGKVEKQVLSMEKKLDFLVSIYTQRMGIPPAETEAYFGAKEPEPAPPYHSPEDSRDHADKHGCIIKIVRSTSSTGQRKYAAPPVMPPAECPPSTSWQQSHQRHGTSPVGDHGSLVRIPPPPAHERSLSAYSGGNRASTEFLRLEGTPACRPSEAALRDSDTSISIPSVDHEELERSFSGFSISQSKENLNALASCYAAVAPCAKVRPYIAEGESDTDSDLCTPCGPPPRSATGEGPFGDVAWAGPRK
KCNQ2 inh: KCNQ2 (rat) channel inhibition; O88943; CHO-K1 KCNQ2, FluxOR thallium flux, 20 min; stronger effect = lower value; B-score at 10 µM; 1.1% of 310,000 active; AID 2156;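 active = fluorescence ratio B-score at most minus 3 library SDs, with starting brightness B-score within 2 library SDs, cut at about -5.5 in these data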
* marks the source's active call; other numbers are inactive results; i = inactive; · = no result shown. Compounds with a hit are over-represented: about 1.6% of the library has one in this group of screens.

SMILES	KCNQ2 pot	KCNQ2 inh
C=CCNC(=S)Nc1sc2c(c1C(=O)OCC)CCN(C(=O)OCC)C2	·	i
O=C(O)c1cc(-c2cccnc2)nc2ccc(Br)cc12	0.58	i
CCOC(=O)C1=C(Nc2ccc(OC)cc2)OCC1=O	0.03	i
COc1ccccc1/C=N/NC(=O)c1cc2c(ccc3ccccc32)o1	-6.4	-6.4*
O=[N+]([O-])c1ccccc1Oc1ccc(Cl)c2cccnc12	0.23	i
CCN=C(NCC)SC1CC(=O)N(c2cccc(OCC)c2)C1=O (stereo not given)	-6.2	-6.2*
CC(=O)N1c2ccc(S(=O)(=O)N(C)CC(=O)NC3CCCCC3C)cc2CC1C (stereo not given)	0.54	i
O=C1NC(=O)/C(=C\c2ccccc2OCc2ccccc2)S1	0.21	i
CC(=O)Nc1ccc(NC(=O)CSc2ncc(C(=O)Nc3ccc(F)cc3)c(=O)n2C)cc1	·	i
COc1cc(-c2nnc(SCC(=O)N3c4ccccc4Sc4ccccc43)o2)cc(OC)c1OC	·	i
COC(=O)CN(c1nc(C)cc(OC)n1)S(=O)(=O)c1ccc(C)cc1	2.2	i
CCN(c1ccc(OC)cc1)S(=O)(=O)c1ccc(-c2ccc(=O)[nH]n2)o1	0.02	i
COc1cccc(-c2csc(N3CCN(CC(=O)NNC(=O)c4ccco4)CC3)n2)c1	·	i
O=C(O)CC1(CC(=O)Nc2ccc(Br)cc2)CCCCC1	-7.6	-7.6*
Cc1ccc2nc(-c3ccc(N4C(=O)CC(N5CCN(CCO)CC5)C4=O)cc3)sc2c1 (stereo not given)	-6.3	-6.3*
Cc1cccc(CS(=O)(=O)c2ncc(Cl)c(C(=O)NCc3ccccc3)n2)c1	·	i
CCN1CCN(c2oc(/C=C/c3ccccc3)nc2C#N)CC1	·	i
Clc1cnc2nc(SC/C=C/c3ccccc3)[nH]c2c1	·	i
O=C(CN=C1NC(=O)C(c2ccccc2)(c2ccccc2)N1)NCc1ccc(F)cc1	·	i
Nc1nc(CSCCO)nc(Nc2ccccc2)n1	0.22	i
Cc1ccc(NC(=O)CCNS(=O)(=O)c2ccc3[nH]c(=O)oc3c2)c(Cl)c1	·	i
Cc1cc(C)c(-n2c(SCCS(=O)(=O)c3ccc(F)cc3)n[nH]c2=O)c(C)c1	·	i
O=C(CN1CCN(Cc2ccccc2F)CC1)Nc1ccccc1Cl	·	i
COC(=O)c1ccccc1NC(=O)c1ccc(COc2cc(C)cc(C)c2)o1	-6.4	-6.4*
Cc1ccc(NC(=O)CN(Cc2ccco2)Cc2ccccc2O)cc1C	-5.8	-5.8*
SMILES	KCNQ2 pot	KCNQ2 inh
CCOC(=O)CC1(NC(=O)C2CCC(=O)N(CCc3ccccc3)C2)CCCCC1 (stereo not given)	-6.3	-6.3*
CN1CCN(S(=O)(=O)c2cccc(C(=O)Nc3cc(C(F)(F)F)ccc3N3CCCC3)c2)CC1	·	i
Cn1c(=O)n(C)c2cc(N3CCCCC3)c(NC(=O)c3cccc(Cl)c3)cc21	·	i
COCCN(C(=O)COC(=O)CCC1CCCC1)c1c(N)n(Cc2ccccc2)c(=O)[nH]c1=O	1.4	i
COc1ccc(C(=O)NNC(=O)OC(C)(C)C)cc1	·	i
O=C(Nc1ccnn1C1CCN(Cc2cccc(OCCO)c2)CC1)C1CC1	2.4	i
Cc1cccc(N2CCN(C(=O)c3ccc4c(c3)c(C)c(C)n4C)CC2C)c1 (stereo not given)	-6.1	-6.1*
CCOc1cc(/C=N/Nc2nc(N3CCCC3)nc(N3CCCC3)n2)ccc1O	-8.3	-8.3*
CN(C)S(=O)(=O)c1cccc(C(=O)Nc2ccc(S(=O)(=O)N3CCCC3)cc2)c1	0.81	i
S=c1nc[nH]c2c1ncn2C1CCCC1	0.1	i
O=C(NCc1cccs1)C12CC3CC(CC(C3)C1)C2	0.94	i
COc1cc(CNCCCCO)ccc1OCc1ccccc1F	0.1	i
Cc1ccccc1CC1(CO)CCCN(C(=O)c2cc(Cl)ccc2F)C1 (stereo not given)	0.43	i
CC1=C[C@H]2OC(=O)[C@@H](C)[C@H]2C[C@@H]2[C@H]1C[C@@H](O)[C@@]2(C)O	·	i
CC(C)c1ccc(C(=O)N(c2ccccn2)C(C)c2ccco2)cc1 (stereo not given)	·	i
CC(C)(C)n1nc2c(c1NC(=O)Cc1cccs1)CSC2	9.5*	i
COc1ccc(CNC(=O)C(c2ccc(C)o2)N(C(=O)c2csnn2)c2ccc(C(C)C)cc2)cc1 (stereo not given)	-6.1	-6.1*
N#Cc1ccc(NC(=O)N2CCC(c3nc4c(nnn4Cc4cccc(Cl)c4)c(=O)[nH]3)CC2)cc1	-7.5	-7.5*
COc1ccc(S(=O)(=O)N2CCc3ccccc32)cc1C(=O)O	·	i
O=C(NC(=S)Nc1nc(-c2cccc3ccccc23)cs1)c1cc2ccccc2o1	8.2*	i
Oc1ccc(O)c(Cc2nc3ccccc3s2)c1	-5.6	-5.6*
COc1cccc(CNC(=O)CSCc2cnn(-c3ccccc3)c2-n2cccc2)c1OC	·	i
CN(/N=C/c1cc(Br)cc(Br)c1O)c1ccccc1	·	i
COc1ccc(C)cc1N(C)C(=O)Cc1c(C(=O)O)n(C)c2ccccc12	·	i
CCc1ccc(C(C(=O)NCc2ccc(OC)cc2)N(CCOC)C(=O)Cc2cccs2)cc1 (stereo not given)	·	i
SMILES	KCNQ2 pot	KCNQ2 inh
CCN(CC)S(=O)(=O)c1ccc(N2CCOCC2)c(NC(=O)c2ccccc2)c1	·	i
O=C(/C=C/c1cn(CC(O)CN2CCCCC2)c2ccccc12)c1ccccc1 (stereo not given)	-5.7	-5.7*
N/C(CSc1ccc(Cl)cc1)=N\NC(=O)c1ccncc1	·	i
N#Cc1cc([N+](=O)[O-])c(-n2nnc3ccccc32)c([N+](=O)[O-])c1	-5.7	-5.7*
COc1cc(NC(=O)C2C3CCC(O3)C2C(=O)O)cc(OC)c1 (stereo not given)	0.11	i
O=C(NC(=S)NC(CO)Cc1ccccc1)c1ccc(F)cc1 (stereo not given)	·	i
Cc1[nH]c(=O)[nH]c(=O)c1S(=O)(=O)Nc1cccc(C(F)(F)F)c1	·	i
Cc1cn2c(=O)c(C(=O)N3CCN(c4ccccc4F)CC3)cnc2s1	0.64	i
C/C(N)=C(/C#N)C(=O)COC(=O)c1ccc(NC(N)=O)cc1	0.32	i
COc1ccccc1-n1c(=S)sc2c(=O)n(Cc3ccco3)c(SC)nc21	-6.9	-6.9*
CCCN(C(=O)c1c(CC)noc1C)c1c(N)n(Cc2ccccc2)c(=O)[nH]c1=O	·	i
Cc1ccc(F)c(CNC(=O)C2CCC(=O)N(Cc3ccccn3)C2)c1F (stereo not given)	·	i
Cc1ccc(S(=O)(=O)NCC(C)n2nc(C)cc2C)cc1 (stereo not given)	2.7	i
O=C(NCc1ccc2c(c1)OCO2)C1CCN(S(=O)(=O)c2ccc(Br)s2)CC1	17*	i
Cc1cccc(NCc2ccccc2OCc2ccccc2F)c1	-5.5	-5.5*
N/C(=N\OC(=O)COc1ccc2ccccc2c1)c1cccnc1	1.4	i
Cc1ccc(-c2cc(C(F)F)n3ncc(C(=O)N4CCN(c5ccccn5)CC4)c3n2)cc1	-5.7	-5.7*
CC(C)CC(C(=O)NC1CCCC1)N(Cc1cccs1)C(=O)c1snc(C(N)=O)c1N (stereo not given)	-5.7	-5.7*
CCOc1ccc(C2C(C(=O)OC)=CN(C(C)c3ccccc3)C=C2C(=O)OC)cc1 (stereo not given)	-7.4	-7.4*
Cc1cccc2c1-c1sc(C(=O)N3CCc4ccccc4C3)cc1CO2	-5.6	-5.6*

High-throughput results from PubChem BioAssay.
